Experimental findings from the supplement of paper PMC10515830 are described below.

Counter-ions that a name gives are not always drawn.

Common to all, as to settings: 10 µM; exposure time 6 h
In assay [1] the test system is Danio rerio larvae (5 dpf). In words: difference in excitability vs DMSO (percentage points); higher = more excitable than DMSO. Summed up:
(§1)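 Library compounds were tested at 10 µM final in 100 µL egg water on wild-type 5 dpf zebrafish larvae in 96-well plates for 6 h, with 48 larvae per compound. After 3 h, plates at 28.5 ℃ were imaged every 6 s during a 3-h run of moving lines and 100 ms, 400Hz tones. Behaviours were quantified by Z-LaP Tracker and reported as the compound mean less the vehicle control mean, in percentage points.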

The test system of assay [2] is Danio rerio larvae (5 dpf). Briefly: difference in startle response vs DMSO (percentage points); higher = stronger startle than DMSO. Summed up: as §1
In assay [3] the test system is Danio rerio larvae (5 dpf). Briefly: difference in activity during first hour vs DMSO (percentage points); higher = more activity than DMSO. Summed up: as §1
Assay [4] has as its system Danio rerio larvae (5 dpf). In words: difference in habituation to acoustic stimuli vs DMSO (percentage points); higher = more habituation than DMSO. The method in brief:
as §1

Assay [5] relates to Danio rerio larvae (5 dpf). In words: difference in combined optomotor response to red, green and blue moving lines vs DMSO (percentage points); higher = stronger optomotor response than DMSO. Summed up: as §1

Consider `CCOc1ccccc1OCCN[C@H](C)Cc1ccc(OC)c(S(N)(=O)=O)c1` [Tamsulosin (hydrochloride)], for which, in assay [1], the difference in excitability was determined as 25.5. In addition, the “difference in startle response” value in assay [2] worked out at 3.47. In addition, in assay [3], the “difference in activity during first hour” value is -3.28. The “difference in habituation to acoustic stimuli” value (shortened to “difference in habituation”) in assay [4] turned out to be 1.9. The difference in assay [5] came to 1.52.

In assay [1], `Cc1ccc(C(=O)c2cc(O)c(O)c([N+](=O)[O-])c2)cc1` [Tolcapone] had a difference in excitability of 5.24. Further, in assay [2], the “difference in startle response” value was -9.07. Moreover, the “difference in activity during first hour” value in assay [3] was 8.3. In addition, in assay [4], the “difference in habituation” value was -6.19. The difference in assay [5] is -0.989.

`NS(=O)(=O)c1cc(Cl)c(Cl)c(S(N)(=O)=O)c1` [Dichlorphenamide] had a difference in excitability in assay [1] of 1.47. Also, the “difference in startle response” value in assay [2] is -2.89. In addition, the “difference in activity during first hour” value in assay [3] was -2.19. In addition, the “difference in habituation” value in assay [4] was -4.78. For the same compound, the difference in assay [5] is -8.01.

The compound `CC(C)(C)c1cc(C(C)(C)C)c(NC(=O)c2c[nH]c3ccccc3c2=O)cc1O` [Ivacaftor] yielded a difference in excitability in assay [1] of 2. Also, the “difference in startle response” value in assay [2] is -4.58. Besides, in assay [3], the “difference in activity during first hour” value was -10. In addition, the “difference in habituation” value in assay [4] was -2.59. Besides, the difference in assay [5] worked out at 5.49.

With `NC(=O)NO` [Hydroxyurea], in assay [1], the difference in excitability was -1.52. The “difference in startle response” value in assay [2] was found to be 8.36. Moreover, the “difference in activity during first hour” value in assay [3] is 2.09. The “difference in habituation” value in assay [4] turned out to be 5.31. Moreover, the difference in assay [5] was found to be 3.68.

The compound `NS(=O)(=O)c1cc2c(cc1Cl)N=CNS2(=O)=O` [Chlorothiazide] registered a difference in excitability in assay [1] of -0.0236. For the same compound, in assay [2], the “difference in startle response” value is -3.29. In assay [3], the “difference in activity during first hour” value worked out at 3.22. Also, in assay [4], the “difference in habituation” value was 6.65. Moreover, in assay [5], the difference is -5.74.

`CO[C@H]1/C=C/O[C@@]2(C)Oc3c(C)c(O)c4c(O)c(c(/C=N/N5CCN(C6CCCC6)CC5)c(O)c4c3C2=O)NC(=O)/C(C)=C\C=C\[C@H](C)[C@H](O)[C@@H](C)[C@@H](O)[C@@H](C)[C@H](OC(C)=O)[C@@H]1C` [Rifapentine] gave a difference in excitability in assay [1] of 24.8. The “difference in startle response” value in assay [2] is -0.153. In addition, in assay [3], the “difference in activity during first hour” value is -3.15. The “difference in habituation” value in assay [4] is 6.16. For the same compound, the difference in assay [5] came to 6.78.

For `COC(=O)N[C@H](C(=O)N[C@@H](Cc1ccccc1)[C@@H](O)CN(Cc1ccc(-c2ccccn2)cc1)NC(=O)[C@@H](NC(=O)OC)C(C)(C)C)C(C)(C)C` [Atazanavir], the difference in excitability in assay [1] is -0.672. Besides, the “difference in startle response” value in assay [2] was -1.55. In addition, in assay [3], the “difference in activity during first hour” value was -1.56. In addition, the “difference in habituation” value in assay [4] was -0.953. Besides, the difference in assay [5] amounted to 2.7.

As to `CC(=O)O[C@H]1C[C@@H]2CC[C@@H]3[C@H](CC[C@@]4(C)[C@H]3C[C@H]([N+]3(C)CCCCC3)[C@@H]4OC(C)=O)[C@@]2(C)C[C@@H]1N1CCCCC1` [Vecuronium (bromide)], the difference in excitability in assay [1] worked out at 11.8. Moreover, the “difference in startle response” value in assay [2] was -0.798. For the same compound, in assay [3], the “difference in activity during first hour” value was -6.01. Moreover, the “difference in habituation” value in assay [4] was found to be 3.25. Further, the difference in assay [5] is -1.83.

For the compound `O=NN(CCCl)C(=O)NCCCl` [Carmustine], in assay [1], the difference in excitability was -3.21. In assay [2], the “difference in startle response” value was 2.25. Besides, the “difference in activity during first hour” value in assay [3] stood at 1.68. For the same compound, the “difference in habituation” value in assay [4] is 0.0979. Besides, in assay [5], the difference was found to be 11.5.

Turning to `NC(=O)OCC(COC(N)=O)c1ccccc1` [Felbamate], the difference in excitability in assay [1] is -5.58. The “difference in startle response” value in assay [2] stood at 2.01. The “difference in activity during first hour” value in assay [3] turned out to be 9.63. The “difference in habituation” value in assay [4] is -0.648. For the same compound, in assay [5], the difference stood at 2.98.

Regarding `COCCOC(=O)C1=C(C)NC(C)=C(C(=O)OC(C)C)C1c1cccc([N+](=O)[O-])c1` (stereo not given) [Nimodipine], the difference in excitability in assay [1] is 7.48. The “difference in startle response” value in assay [2] is -6.36. Besides, in assay [3], the “difference in activity during first hour” value was 11.8. For the same compound, the “difference in habituation” value in assay [4] is -10.8. In addition, the difference in assay [5] is -14.5.

Compound `Cc1ccc(NC(=O)c2ccc(CN3CCN(C)CC3)cc2)cc1Nc1nccc(-c2cccnc2)n1` [Imatinib (mesylate)] gave a difference in excitability in assay [1] of 13.1. Also, the “difference in startle response” value in assay [2] was found to be 1.01. Also, the “difference in activity during first hour” value in assay [3] is -9.06. Further, in assay [4], the “difference in habituation” value amounted to 5.17. Also, the difference in assay [5] was -1.23.

Take `Nc1[nH]c(=O)ncc1F` [5-Fluorocytosine]: the difference in excitability in assay [1] was determined as 0.317. For the same compound, in assay [2], the “difference in startle response” value was found to be 1.12. Besides, the “difference in activity during first hour” value in assay [3] is -10.7. Also, the “difference in habituation” value in assay [4] is -2.78. For the same compound, the difference in assay [5] is 2.67.

`CC1(C)O[C@@H]2[C@@H](CO[C@@]3(COS(N)(=O)=O)OC(C)(C)O[C@@H]23)O1` [Topiramate] registered a difference in excitability in assay [1] of -2.77. For the same compound, the “difference in startle response” value in assay [2] was found to be 10.8. Also, in assay [3], the “difference in activity during first hour” value was -1.72. Besides, the “difference in habituation” value in assay [4] worked out at 1.75. For the same compound, in assay [5], the difference was -0.45.

In assay [1], `CCN(CC)CCOc1ccc(C(=C(Cl)c2ccccc2)c2ccccc2)cc1` [Clomiphene (citrate)] registered a difference in excitability of -9.14. Besides, the “difference in startle response” value in assay [2] was determined as 5.47. Besides, in assay [3], the “difference in activity during first hour” value is -4.03. For the same compound, the “difference in habituation” value in assay [4] was -5.11. The difference in assay [5] is -16.4.

In turn, `CC(=O)OC(C)C[N+](C)(C)C` (stereo not drawn) [Acetyl-β-methylcholine (chloride)] came in with a difference in excitability in assay [1] of 1.77. In assay [2], the “difference in startle response” value was 1.22. Besides, in assay [3], the “difference in activity during first hour” value came to 3.93. Besides, in assay [4], the “difference in habituation” value is 15. Moreover, the difference in assay [5] worked out at 1.43.

Compound `OC(CNCC(O)C1CCc2cc(F)ccc2O1)C1CCc2cc(F)ccc2O1` (stereo not given) [Nebivolol (hydrochloride)] displayed a difference in excitability in assay [1] of 9.49. In addition, the “difference in startle response” value in assay [2] is -4.14. The “difference in activity during first hour” value in assay [3] turned out to be 2.55. In addition, the “difference in habituation” value in assay [4] is -2.7. The difference in assay [5] was -10.6.

Turning to `Cc1cc(Nc2ncc(Cl)c(Nc3ccccc3S(=O)(=O)C(C)C)n2)c(OC(C)C)cc1C1CCNCC1` [Ceritinib], the difference in excitability in assay [1] came out at 23.6. Further, in assay [2], the “difference in startle response” value is -3.09. Besides, in assay [3], the “difference in activity during first hour” value is -7.86. In addition, in assay [4], the “difference in habituation” value is -6.25. For the same compound, in assay [5], the difference was -1.6.

`NC[C@@H](O)c1ccc(O)c(O)c1` [L-(-)-Norepinephrine (bitartrate hydrate)] returned a difference in excitability in assay [1] of 5.69. The “difference in startle response” value in assay [2] is -4.59. Moreover, the “difference in activity during first hour” value in assay [3] was 23. In addition, the “difference in habituation” value in assay [4] is -6.22. The difference in assay [5] was 6.76.

In turn, `COc1c(N2C[C@@H]3CCCN[C@@H]3C2)c(F)cc2c(=O)c(C(=O)O)cn(C3CC3)c12` [Moxifloxacin (hydrochloride)] showed a difference in excitability in assay [1] of 22.9. Also, the “difference in startle response” value in assay [2] amounted to 4.54. Further, the “difference in activity during first hour” value in assay [3] came to 5.78. In addition, in assay [4], the “difference in habituation” value turned out to be 3.51. The difference in assay [5] is 3.81.

Turning to `CC(C)(O/N=C(\C(=O)N[C@@H]1C(=O)N2C(C(=O)[O-])=C(C[n+]3ccccc3)CS[C@H]12)c1csc(N)n1)C(=O)O` [Ceftazidime (hydrate)], in assay [1], the difference in excitability is -0.0444. Moreover, the “difference in startle response” value in assay [2] was found to be 0.0878. The “difference in activity during first hour” value in assay [3] amounted to 3.86. The “difference in habituation” value in assay [4] worked out at 0.293. Further, the difference in assay [5] turned out to be 4.55.

Take `COc1ccccc1OCCNCC(O)COc1cccc2[nH]c3ccccc3c12` (stereo not given) [Carvedilol]: in assay [1], the difference in excitability was found to be 21.2. In addition, the “difference in startle response” value in assay [2] turned out to be 2.07. In assay [3], the “difference in activity during first hour” value was -3.13. The “difference in habituation” value in assay [4] stood at 0.913. Also, the difference in assay [5] is 3.65.

In the case of `COC(=O)N[C@H](C(=O)N1CCC[C@H]1c1ncc(-c2ccc(-c3ccc(-c4cnc([C@@H]5CCCN5C(=O)[C@@H](NC(=O)OC)C(C)C)[nH]4)cc3)cc2)[nH]1)C(C)C` [Daclatasvir], the difference in excitability in assay [1] amounted to 18.7. In assay [2], the “difference in startle response” value came out at 2.15. In assay [3], the “difference in activity during first hour” value was -4.26. Besides, in assay [4], the “difference in habituation” value is 0.308. In addition, the difference in assay [5] is -0.609.
